A selection: hits, their analogues and other compounds. The true share with any hit is near 3.5%.
TEAD-YAP inh = TEAD-YAP interaction inhibition; HEK-TIYL cells, TEAD-Gal4/YAP UAS-luciferase luminescence; inhibition, % at 9.12 µM; hit rate 1.4% among 640,000; AID 1259422; in the data active = inhibition above about 32%;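 note: 0% = median of test compound wells and 100% = reference inhibitor wells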
MITF inh = human MITF inhibition, primary screen; AlphaScreen MITF homodimerization, bead proximity signal; inhibition, % at 2.6 µM; hit rate 0.91% among 650,000; AID 1259374; in the data active = inhibition above about 50%;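 note: 0% = vehicle wells with protein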
FBW7 act = activators of human E3 ligase FBW7. Q969H0. AlphaScreen FBW7–phospho-cyclin E peptide binding, activator screen. normalized activity (activation), % at 26.1 µM. hit rate 0.13% among 650,000; in the data active = normalized activity above about 1.9%;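 note: purified mutant Fbw7 with reduced substrate affinity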
Target sequence (Q969H0 whole entry, looked up): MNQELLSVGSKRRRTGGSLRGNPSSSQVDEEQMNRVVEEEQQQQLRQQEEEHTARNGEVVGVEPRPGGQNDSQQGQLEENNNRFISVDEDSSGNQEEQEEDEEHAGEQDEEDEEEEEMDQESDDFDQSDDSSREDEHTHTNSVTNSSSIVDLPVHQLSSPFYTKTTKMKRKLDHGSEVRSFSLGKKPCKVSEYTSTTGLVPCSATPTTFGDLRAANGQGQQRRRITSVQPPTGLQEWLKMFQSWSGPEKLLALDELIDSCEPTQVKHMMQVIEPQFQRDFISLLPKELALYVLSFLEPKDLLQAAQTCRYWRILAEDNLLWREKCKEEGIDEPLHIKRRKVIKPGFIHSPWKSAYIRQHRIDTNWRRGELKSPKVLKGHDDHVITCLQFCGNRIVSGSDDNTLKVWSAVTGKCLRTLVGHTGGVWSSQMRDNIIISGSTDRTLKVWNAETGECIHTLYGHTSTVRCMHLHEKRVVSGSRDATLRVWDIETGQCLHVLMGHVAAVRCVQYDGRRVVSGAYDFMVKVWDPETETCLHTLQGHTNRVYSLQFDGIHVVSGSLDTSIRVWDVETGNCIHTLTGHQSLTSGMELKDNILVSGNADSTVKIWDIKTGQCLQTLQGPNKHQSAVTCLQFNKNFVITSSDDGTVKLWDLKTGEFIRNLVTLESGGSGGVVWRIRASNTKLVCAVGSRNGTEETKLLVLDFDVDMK
GPR151 activ = human GPR151 activation. Q8TDV0. PathHunter beta-arrestin GPR151 cells, luminescence. activation, % at 11.2 µM. hit rate 1% among 650,000. AID 1508602; in the data active = activation above about 4.9%;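 note: 0% = median of compound wells and 100% = cells with positive control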
MITF inh conf = human MITF inhibition, confirmation. AlphaScreen MITF homodimerization, biotin/His-MITF beads. inhibition, % at 2.6 µM. shares compounds with MITF inh. AID 1259372. hit rate 16% among 4,700;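 active = inhibition above a cutoff derived from the DMSO control wells, cut at about 28% in these data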;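 note: 0% = MITF dimer wells with DMSO only; inhibitors lower the bead chemiluminescence by keeping MITF from dimerizing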
AlphaScreen intf2 = optically interferes with AlphaScreen signal; shares compounds with MITF inh; LysRS AlphaScreen counterscreen, signal interference, triplicate; inhibition, % at 2.6 µM; hit rate 7.6% among 4,700; AID 1259376;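 active = inhibition above a cutoff derived from the DMSO control wells, cut at about 30% in these data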
* marks the source's active call; other numbers are inactive results; . = not tested or not shown.

SMILES | TEAD-YAP inh | MITF inh | FBW7 act | GPR151 activ | MITF inh conf | AlphaScreen intf2
Cc1sc2ncn(CC(=O)N3CCC(Cc4ccccc4)CC3)c(=O)c2c1S(=O)(=O)N1CCOCC1 | -3.8 | -5.9 | 0.6 | 1.3 | . | .
CCOC(=O)C(=O)C(C#N)c1ccccc1 (stereo not given) | -0.6 | 83.3* | -0.2 | 1.2 | 11.1 | 19.4
CCOC(=O)c1ccccc1NC(=O)c1ccc(C(=O)Nc2ccccc2C(=O)OCC)cc1 | 9.3 | -3.1 | 0.0 | -1.5 | . | .
CCN1C(=O)/C(=C/c2ccc(-c3ccc([N+](=O)[O-])cc3)o2)NC1=S | 3.1 | 52.0* | 0.4 | -0.3 | -7.4 | 13.9
CN(C)c1ccc(NC(=S)Nc2ccccn2)cc1 | -48.5 | 71.2* | -0.1 | 4.3 | 9.4 | 26.9
Cc1ccc(NC(=O)C2C3C=CC4(O3)C2C(=O)N(CCCN(C)Cc2ccccc2)C4C(=O)NC2CCCCC2)cc1Cl (stereo not given) | 2.3 | -2.7 | -0.1 | 0.5 | . | .
CC(=O)NS(=O)(=O)c1ccc(Nc2c([N+](=O)[O-])cncc2[N+](=O)[O-])cc1 | 3.3 | 16.1 | 0.2 | 4.3 | . | .
COc1ccc(/C=N/NC(=O)c2cc(C(C)(C)C)[nH]n2)cc1O | -3.1 | 0.4 | 0.0 | 0.6 | . | .
C=CCc1cc(C)ccc1OCCCNCCOC | -1.2 | 57.9* | -0.1 | -1.0 | -11.2 | -7.0
CCCN1C(=O)c2ccc(C(=O)Nc3ccc(Br)cc3C(=O)O)cc2C1=O | -5.0 | -2.0 | -0.2 | 0.2 | . | .
CCOc1ccc(NC(=O)c2cc3cc(Br)cc(OC)c3oc2=O)cc1 | -1.1 | -14.3 | -0.1 | -1.5 | . | .
CC(C)(C)n1nc2c(c1NC(=O)c1cc(Cl)ccc1Cl)CSC2 | 3.3 | 4.0 | 0.0 | -0.8 | . | .
CCc1cc(=O)oc2cc(OC)c(Cl)cc12 | 7.6 | 88.1* | 0.0 | 0.8 | 0.3 | -0.8
COC(=O)c1ccc([C@@H]2C[C@H]3CN(C4Cc5ccccc5C4)C(=O)[C@]34CCCN24)cc1 | -13.3 | -3.7 | -0.1 | -0.4 | . | .
N#C/C(=C\c1nn(CCO)c(N)c1C#N)c1ccc(Cl)cc1Cl | -1.6 | 63.3* | 0.1 | -0.3 | -6.0 | -1.1
COc1ccc(C(=O)NCCN2CCOCC2)c(OC)c1 | -0.4 | 53.5* | -0.1 | -0.5 | 1.1 | -1.3
CCc1ccc(C(=O)Nn2c(-c3ccc(Cl)cc3)nc3ccccc3c2=O)cc1 | 1.0 | -8.3 | -0.1 | 1.9 | . | .
Cc1ncc2c(NCCc3ccccc3)nc3ccccc3n12 | -13.7 | 3.0 | -0.3 | -2.4 | . | .
Cc1cccc(NC2=C(C(=O)c3ccc(Cl)cc3)C(c3ccc(F)cc3)N(CCCCCC(=O)O)C2=O)c1 (stereo not given) | -17.1 | 79.4* | 0.3 | 0.8 | -3.4 | -1.4
O=C(NCCO)c1csc(N2CCN(Cc3ccc4c(c3)OCO4)CC2)n1 | 9.1 | 10.2 | 0.1 | 0.0 | . | .
CCn1ccc(C(=O)Nc2nc(-c3ccccn3)cs2)n1 | -22.8 | 83.4* | -1.3 | 3.0 | 72.7* | 100.6*
CCCCC(CC)CNCC(O)COCc1ccc(OC)c(OC)c1 (stereo not given) | 4.2 | 65.4* | 0.2 | -0.9 | 21.4 | 26.9
c1coc(CN2CCN(C3CCCCCC3)CC2)c1 | 12.3 | 73.6* | -0.1 | 1.1 | -0.3 | 4.7
O=C(CCC1CCCC1)N1CCN(Cc2cccc(F)c2)CC1 | 5.2 | 63.0* | 0.0 | 0.3 | -9.5 | -7.9
Cc1ccccc1/C=C1\N=C(c2cc(C3=N/C(=C/c4ccccc4C)C(=O)O3)cc(C3=N/C(=C/c4ccccc4C)C(=O)O3)c2)OC1=O | -1.8 | 58.7* | -0.3 | 0.2 | 45.7* | 11.7
SMILES | TEAD-YAP inh | MITF inh | FBW7 act | GPR151 activ | MITF inh conf | AlphaScreen intf2
NC(=O)COC(=O)c1cc(Cl)cc(Cl)c1N | -0.4 | -1.3 | 0.0 | -1.4 | . | .
COc1cccc(CN2CCN(C(=O)c3ccncc3)CC2)c1 | 0.4 | 81.4* | 0.1 | 0.4 | 25.8 | -15.5
Oc1ccccc1-c1nc(Nc2ccc(F)c(F)c2)c2ccccc2n1 | 7.3 | 10.7 | -0.2 | -1.7 | . | .
O=C(CSc1c[nH]c2ccccc12)Nc1ccc(F)cc1 | 5.0 | -7.8 | 0.1 | -0.1 | . | .
O=[N+]([O-])c1ccc(CN2CCN(c3ccccc3F)CC2)s1 | -7.1 | 53.0* | -0.1 | 0.9 | 5.8 | 9.9
O=C1CCCN1c1nc(-c2ccc(Cl)cc2Cl)cs1 | -6.8 | -3.4 | 0.0 | -1.0 | . | .
C=CCNCCOc1ccc(Br)cc1Cl | 0.7 | 55.6* | -0.1 | -0.4 | 6.5 | 3.5
CN1CCN(C(=O)c2ccc(-c3nc4ccc(C(=O)NC5CC5)cc4s3)cc2)CC1 | -5.2 | 2.0 | -0.1 | 1.1 | . | .
CCOc1ccc(-c2cn3c(CC(=O)N4CCCCC4CC)csc3n2)cc1 (stereo not given) | -8.8 | 10.8 | 0.1 | 0.3 | . | .
CC1CCCCN1S(=O)(=O)c1ccc(C(=O)Nc2cccc(Br)c2)cc1 (stereo not given) | -5.3 | -2.6 | 0.2 | 1.1 | . | .
O=C(Nc1ccc(Nc2ccc(-n3cccn3)nn2)cc1)c1ccccc1Cl | -1.1 | 58.0* | -0.2 | 0.5 | 3.5 | 8.2
Cc1cnc(C)c(-c2ccc3c(c2)CC(CNC(=O)c2ccoc2)O3)n1 (stereo not given) | 1.4 | 9.9 | 0.7 | -0.3 | . | .
COc1ccc(CN2CCN(Cc3cccnc3)CC2)cc1 | -13.8 | 73.6* | -0.3 | 2.0 | 23.7 | 13.4
C=CCc1cc(C)ccc1OCCCN1CCOCC1 | 4.6 | 72.4* | -0.1 | 4.0 | -11.8 | 37.5*
COc1ccccc1-n1c(SCC#N)nc2c(sc(=S)n2-c2cc(C)ccc2F)c1=O | -11.2 | 7.0 | -0.1 | 2.5 | . | .
Cc1ccc2oc(-c3cc(N)ccc3O)nc2c1 | -34.8 | 7.2 | -0.1 | -7.8 | . | .
CS(=O)(=O)N(Cc1ccccc1Cl)c1ccc(C(=O)NCc2ccco2)cc1 | -2.2 | 2.7 | -0.1 | -0.2 | . | .
COC(=O)c1cc(-c2ccco2)nc2c1c(=O)n(C)c(=O)n2CC(C)C | -4.8 | 3.0 | 0.0 | 0.6 | . | .
COc1ccnc(Cn2nc3c4c5c(sc4ncn3c2=O)CC(C)CC5)c1OC (stereo not given) | -8.3 | -4.9 | 0.1 | -0.5 | . | .
OCCN(Cc1ccccc1)Cc1cccc(C(F)(F)F)c1 | -8.4 | 51.8* | 0.1 | -0.6 | -12.5 | -3.6
O=C(CNCCc1ccccc1)Nc1ccc(C(=O)N2CCCCC2)cc1 | -13.2 | 52.0* | 0.4 | -0.1 | 9.7 | 18.6
Cc1sc2ncnc(NCc3ccc(Cl)cc3)c2c1C | -2.9 | -3.6 | 0.1 | 0.9 | . | .
COc1ccc(CN2CCN(C(=O)c3ccccc3F)CC2)cc1Br | -2.9 | 54.2* | 0.0 | -0.5 | 26.7 | -10.4
c1ccc(CC2CCN(CCN3CCn4c3nc3ccccc34)CC2)cc1 | 13.2 | -2.8 | -0.1 | 1.9 | . | .
O=[N+]([O-])c1ccccc1CN1CCN(CCO)CC1 | 3.4 | 77.3* | 0.1 | 0.6 | -3.2 | 2.2
Clc1cc2c(c3ncccc13)OCN(Cc1ccccn1)C2 | 5.5 | 114.5* | -1.4 | 0.6 | 65.1* | 87.8*
NS(=O)(=O)c1ccc(N=Cc2ccc(OC(=O)c3ccccn3)cc2)cc1 | -10.1 | 55.3* | -0.2 | -1.6 | 17.1 | 44.9*
NC(=O)CSc1ccc(-c2ccccn2)nn1 | -3.1 | 81.6* | -0.2 | -0.1 | 72.7* | 94.1*
COc1cc(C(=O)N2CCN(Cc3ccncc3)CC2)cc(OC)c1OC | 0.5 | 76.4* | 0.1 | -0.8 | -9.4 | -2.2
CCN1CCN(C(=O)/C(C#N)=C/c2cc(C)n(C3CCCC3)c2C)CC1 | -14.7 | 14.7 | 0.7 | -1.5 | . | .
